Measured values reported in the supplement of paper PMC10338343.
± gives the standard deviation. The full ranking holds about 6,200 sequences; the median of “pre-steady-state target cleavage rate” is about 0.29, and the highest 2% start at about 2. For the sample, the highest values were picked, then their nearest neighbours and some sequences at random.

test system: MIWI (PIWIL1) piRISC loaded with piRNA #1 (30 nt); test: pre-steady-state target cleavage rate (min^-1); MIWI and MILI are mouse PIWI proteins and EfPiwi is from a freshwater sponge; tags in brackets are library labels; higher = faster piRNA-guided slicing of the target; conditions: guide: piRNA #1 5'p-UGAGGUAGUAGGUUGUAUAGUAUCCAGAGG; auxiliary factor: 500 nM mouse GTSF1
Protocol: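 Cleave-'n-Seq: a library of target RNAs (target site embedded in constant flanks, ACAGCATTCCGCGTTAGTGATATCCG... 5' flank; DNA-blocked outside the site) at 0.1 nM was incubated with 1 nM active mouse MILI or MIWI piRISC (synthetic 5'-monophosphorylated piRNA guide) with or without 500 nM mouse GTSF1 at 33 °C for 1 min to 16 h. Uncleaved targets were sequenced and normalised to non-target controls, and the pooled three trials were fitted to a burst-and-steady-state model to give the pre-steady-state cleavage rate (min^-1; k3 is constrained to at most 1e-4). Sequence is the target site only; target names encode pairing extent (gX:gY) and contiguous / 1-mismatch / 2-mismatch / bulge geometry. Fits with R² ≤ 0 are excluded.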

| Sequence | pre-steady-state target cleavage rate |
| --- | --- |
| GGAGACCUAACUUACAACCUACUACCUCA | 0.00932 ± 0.008 |
| GGAGACGAUACUAUACAGCCUACUACCUCA | 0.668 ± 0.028 |
| GCUCAGGAAACUAUACAACCUACUACCUCA | 1.78 ± 0.1 |
| GGAGACCUAUGUAUACAUCCUAGUACCUCA | 0.00528 ± 0.0014 |
| GGACAGGUUACUAUACAACCUACUACCUCA | 1.9 ± 0.14 |
| GGUCUCCAUACUAUACAACCUACUACCUCA | 1.79 ± 0.1 |
| CCUCUGAUACUAUACAACCUACUACCUCA | 2.11 ± 0.12 |
| CCUCUGGCUACUAUACAACCUACUACCUCA | 2.25 ± 0.11 |
| CCUCUGGUUUCUAUACAACCUACUACCUCA | 2.25 ± 0.15 |
| GCUCUGCAUACUUUACAACCUACUACCUCA | 1.68 ± 0.11 |
| GCUCUGGAUAUAUACAACCUACUACCUCA | 1.62 ± 0.086 |
| GGUCUGCAUACAAUACAACCUACUACCUCA | 1.45 ± 0.11 |
| CCUCUGGAUAGAAUACAACCUACUACCUCA | 1.24 ± 0.066 |
| GGUCAGGAUACUAUUCAACCUACUACCUCA | 1.79 ± 0.1 |
| GCUCUCGAUACUAUACAACCUUCUACCUCA | 0.639 ± 0.034 |
| GGAGACCUUACUAUACAACCUACUACCUGA | 0.777 ± 0.077 |
| GGAGACCUAACUAUACAACGUACUACCACA | 0.165 ± 0.031 |
| CCUCAGGAAACUAUACAACCUACUACCUCA | 2.04 ± 0.1 |
| GCUCUGGAUAUUAUACAACCUACUACCUCA | 2.06 ± 0.11 |
| GCUCUGGAUACUAUACAACCUCCUACCUCA | 1.2 ± 0.052 |
| GGAGUGGAUACUAUACAACCUACAACCUCA | 0.314 ± 0.037 |
| GCUGUGGUUACUAUACAACCUACUACCUCA | 2 ± 0.13 |
| GGACUGGAUACUAUACAACGUACUACCUGA | 0.377 ± 0.047 |
| GGAGACCUAUGAUAUCAACCUACUACCUACA | < 0.0001 |
| GGUCUUGAUACUAUACAACCUACUACCUCA | 1.87 ± 0.11 |

| Sequence | pre-steady-state target cleavage rate |
| --- | --- |
| GGAGACGAUACUAUACAACCUACAUCCUCA | 0.342 ± 0.029 |
| GCUCUGGAUACUAUACUACCUACAACCUCA | 0.938 ± 0.086 |
| GCUCUGGAUACUAUACAACCAUCUACCUCA | 0.0463 ± 0.011 |
| GGUCCGGAUACUAUACAACCUACUACCUCA | 1.76 ± 0.11 |
| CCAGUGGAUACUAUACAACCUACUACCUCA | 2.01 ± 0.11 |
| GGAGUGCAUACUAUACAACGUACUACCUCA | 0.714 ± 0.039 |
| GGUCUGGAUACUAUACAACCUACUACUUCA | 1.32 ± 0.095 |
| CCUGCUGGAUACUAUACAACCUACUACCUCA | 2.06 ± 0.12 |
| GGUCUGGAUACUAUACAACCUACUACCUCC [g2:g28:cont:t1C] | 1.54 ± 0.11 |
| CCUCUGGAUACUAUACAGACCUACUACCUCA | 0.0114 ± 0.0052 |
| GGUCUCGAUACUAUACAACCUACUACCUCA | 1.83 ± 0.12 |
| GGACAGGAUACUAUUCAACCUACUACCUCA | 1.69 ± 0.11 |
| GGUCUGGCUACUAUACAACCUACUACCUCA | 1.99 ± 0.11 |
| GCUCUGGAUACUAUACAACCUACUACCUUCA | 1.9 ± 0.13 |
| GGAGUGGAUACUAUACAACCUACUGACCUCA | 0.489 ± 0.043 |
| GCUCUGGAUAGAUUACAACCUACUACCUCA | 0.735 ± 0.048 |
| CCUCUCGAUACUAUACAACCUACUACCUCA | 2.01 ± 0.12 |
| CCUCUGGAUACUAUACAACCUACAACCUCA | 1.56 ± 0.1 |
| CCUCUGGUUACUAUACAACCUACUAGCUCA | 0.705 ± 0.055 |
| GCUCUCGAUACUAUUCAACCUACUACCUCA | 1.86 ± 0.11 |
| GCUCUGGAUACUAUUCAACCUACUACCACA | 1.9 ± 0.16 |
| GCUCUCGAUACAAUACAACCUACUACCUCA | 2.07 ± 0.12 |
| CCUCUGGAUACUAUACAACCUAUUACCUCA | 2.07 ± 0.13 |
| GGAGACCAUACUAUUCAACCUACUACCUGA | 0.64 ± 0.075 |
| CCUCUGGAUAUAUACAACCUACUACCUCA | 1.9 ± 0.12 |

| Sequence | pre-steady-state target cleavage rate |
| --- | --- |
| GGAGUGGAUACUAUACAACCUACUCACCUCA | 0.793 ± 0.088 |
| GCUCUCGAUACUAUACAACCUACUACGUCA | 1.24 ± 0.079 |
| GCUCUGGAUACUAUACAACCUACUAUCCUCA | 1.51 ± 0.11 |
| GCUCUGGAUAGUAUUCAACCUACUACCUCA | 0.849 ± 0.044 |
| CCUCUCCAUACUAUACAACCUACUACCUCA | 2.04 ± 0.12 |
| GCUCAGGAUUCUAUACAACCUACUACCUCA | 1.87 ± 0.092 |
| GGAGUGGAUACUACACAACCUACUACCUCA | 1.71 ± 0.097 |
| CCUCUGGAUACUAUACAACCUACUACCCUCA | 1.38 ± 0.097 |
| GCACUGGUUACUAUACAACCUACUACCUCA | 1.84 ± 0.11 |
| CCUCAGGUUACUAUACAACCUACUACCUCA | 2.5 ± 0.16 |
| CCUCUGGAUACUAUACAACCUAGUACCUCA | 0.172 ± 0.039 |
| CCUCUGGAUACUAUACUACCUACUACCACA | 1.68 ± 0.12 |
| GGAGUGGAUUCUAAACAACCUACUACCUCA | 0.994 ± 0.069 |
| CCUCCUGGAUACUAUACAACCUACUACCUCA | 2.25 ± 0.13 |
| GGUCUGGAUACUAUUCAACCUACAACCUCA | 0.28 ± 0.033 |
| GGUCUGGAUAAUAUACAACCUACUACCUCA | 1.88 ± 0.12 |
| CCACAGGAUACUAUACAACCUACUACCUCA | 1.87 ± 0.13 |
| CCUCUGGAUACUAUAUAACCUACUACCUCA | 2.07 ± 0.12 |
| GGUGUGCAUACUAUACAACCUACUACCUCA | 1.73 ± 0.1 |
| CCUCUGGUUACUAUACAACCUACAACCUCA | 1.28 ± 0.089 |
| GGACUGGAUACAAUACAAGCUACUACCUCA | 0.683 ± 0.041 |
| CCUCCGGAUACUAUACAACCUACUACCUCA | 2.08 ± 0.14 |
| CCACUGGUUACUAUACAACCUACUACCUCA | 2.28 ± 0.14 |
